Compound activity: PubChem, National Center for Advancing Translational Sciences (NCATS)
A selection: hits, their analogues and other compounds. The true share with any hit is near 21%.
Shiga inhibitor = Shiga toxin inhibition; Vero cells, Shiga toxin protein synthesis inhibition reporter; inhibition, % at 38.7 µM; 290,000 compounds, 9.2% hits; AID 2315; in the data active = inhibition mostly above about 28%, no sharp cut-off; inactive = mostly below about 43%; also: 0% is about no effect
SARS PLP yeast = blocks SARS-CoV papain-like protease in a yeast assay | 330,000 compounds, 0.19% hits | Potency, µM (titrated, usually from 32.9 µM), for the others: at the top dose activity, positive = growth rescue, hits mostly activators | S. cerevisiae expressing SARS-CoV PLpro, growth rescue; calls by dose curve; also: potency is read from the fitted curve at half-maximal effect; 0% is about no effect; nearly all actives have a fitted effect of over 55% in size
Pf growth 48h = P. falciparum growth inhibition at 48 hours (one generation); P. falciparum luciferase growth in erythrocytes, 48 h; 310,000 compounds, 5.9% hits; Potency, µM (doses to about 28.7 µM), without a hit: top-dose activity change, negative = inhibition, usual class: inhibitors; AID 504832; also: potency is read from the fitted curve at half-maximal effect; % is scaled to controls: 0 for no effect and ±100 for the full control effect
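Here the parasites carry a stable luciferase gene and grow inside erythrocytes in Albumax-based RPMI medium with compound for one erythrocytic cycle. Activity is scored as loss of luminescent signal.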
Pf growth 96h = P. falciparum growth inhibition at 96 hour, primary screen for plastid delayed-death inhibitors | P. falciparum luciferase reporter growth, 96 h | Potency, µM (titrated, usually from 28.7 µM), inactives show at the top dose activity change, negative = inhibition, usual class: inhibitors | 320,000 compounds, 6.9% hits | AID 504834; also: potency is read from the fitted curve at half-maximal effect; % is scaled to controls: 0 for no effect and ±100 for the full control effect
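Erythrocytes infected with luciferase-expressing P. falciparum were dispensed at 2% hematocrit and 0.05% parasitemia (final), then incubated with compounds 96 hours at 37 C in 5% CO2. Luminescence after detection reagent addition reported growth.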
NS1 function inh = influenza NS1 inhibition. Potency, µM (series often up to 46.1 µM), inactives show at the highest dose activity, positive = more growth. 270,000 compounds, 0.4% hits. AID 2326; calls by dose curve; also: potency is read from the fitted curve at half-maximal effect; actives are rising curves; nearly all actives have a fitted effect of over 50% in size
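Read-out: OD600 growth recovery of NS1-expressing budding yeast. Cells grown overnight at 30C in -URA glucose medium, washed, resuspended and diluted 1:100 in 2% galactose assay medium, pH 6.0. Same strain lacking NS1 served as positive control.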
CHX counter = affects cycloheximide protein synthesis inhibition readout, counter-screen; cell reporter, cycloheximide protein synthesis inhibition counterscreen; max response, %; 300,000 compounds, 12% hits; in the data active = max response mostly above about 13%, no sharp cut-off; inactive = mostly below about 14%; also: read at 38.3 µM for the half of the compounds with a filed dose; 0% is about no effect
* hit, by the source's call; ? = inconclusive; · = no result shown; [ ] = another dose, or the depositor's remark. Unless noted, calls follow the shape of the dose curve; as a rule, active = well fitted inhibition curve with a large enough effect; inconclusive = small, poorly fitted or top-dose-only effect, or another doubt; inactive = no such curve, though single readings can be large or run the other way.

SMILES	Shiga inhibitor	SARS PLP yeast	Pf growth 48h	Pf growth 96h	NS1 function inh	CHX counter
N#CCc1nc(CSc2nc3ccccc3o2)cs1	70*	-5%	129%	?	-15%	25
CCOc1ccc(C(=O)N/N=C/c2ccc(SC)cc2)cc1	0	-1%	-28%	?	6%	-2
CCOC(=O)N/N=C/c1ccc(Oc2ccccc2)cc1	104*	11%	?	?	·	41*
CCN1C(=O)C(=Cc2ccc(C)s2)C(=O)N(CC)C1=S	44*	4%	103%	108%	23%	21
Cc1cc(C)cc(N(C(=O)CNC(=O)c2ccco2)C(C(=O)NC2CCCCC2)c2cccnc2)c1 (stereo unspecified)	3	-1%	?	-1%	2%	-3
CCC(=O)N1CCc2cc(S(=O)(=O)CCC(=O)N3CCN(c4ccc(F)cc4)CC3)ccc21	13	3%	-19%	1µM*	1%	-5
CC(C)n1c(O)c(N=NC(=O)CNC(=O)Cc2ccc(Cl)cc2)c2ccccc21	-10	-19%	-10%	-18%	4%	-3
O=C(Nc1ccc(Br)cc1)c1cnc[nH]1	64*	-2%	·	?	2%	39*
NC(=O)C1CCN(C(=O)c2cccc(S(=O)(=O)N3CCCC3)c2)CC1	·	-6%	28%	38%	·	·
COC(=O)c1ccc(-n2c(C)cc(C(=O)COC(=O)CC3Sc4ccccc4NC3=O)c2C)cc1 (stereo unspecified)	26*	-1%	-21%	?	13%	21*
CCN(CC)S(=O)(=O)c1cccc(C(=O)NNC(=O)c2ccc3[nH]c(=O)c(=O)[nH]c3c2)c1	15	2%	39%	18%	-7%	-2
Cc1nc(Nc2ccccc2)[nH]c(=O)c1CCC(C)C	-6	-7%	?	·	-6%	-1
O=C(CN1CCN(C(=O)c2cccc(-n3cnnn3)c2)CC1)Nc1ccccc1Cl	·	11%	-23%	?	·	·
CCCCCc1ccc(-c2cn(CC3CCCCC3)nn2)cc1	14	0%	79%	12µM*	?	0
Cc1ccc(N(CC(O)Cn2c3ccccc3c3ccccc32)S(C)(=O)=O)c(C)c1 (stereo unspecified)	14	-20%	4.7µM*	·	1%	-6
COc1ccc(C(=O)NC(C)CCc2ccccc2)c(O)c1 (stereo unspecified)	68*	-12%	?	?	-83%	30*
CC(C)COc1cccc(C(=O)Nc2ccc(S(=O)(=O)N3CCOCC3)cc2)c1	-4	2%	?	·	3%	-3
C/C(=C\C(=O)c1ccccc1)Nc1ccc(O)cc1	174*	-7%	107%	·	-2%	89*
Cc1ccc(NC(=O)c2ccc3snnc3c2)cc1	29	-2%	-2%	12%	3%	18*
O=C(CCCc1ccccc1)Nc1cccc(C(=O)O)c1	122*	0%	176%	?	8%	60*
Cc1ccccc1C1C(C#N)=C2N=C(N)c3c(sc4c3CCCCC4)N2C2=C1C(=O)CCC2 (stereo unspecified)	-23	3%	1.9µM*	2.6µM*	2%	-1
COc1ccc(-c2cccc(C3C4C=CCCC4(C)C(=O)N3Cc3ccccc3)c2)cc1 (stereo unspecified)	24	·	·	·	·	10
O=C1CSC2=NCN(c3ccc4c(c3)OCO4)CN12	96*	4%	28%	·	4%	35*
O=C(COC(=O)c1c(Cl)ccc(Cl)c1Cl)NC(=O)NCc1ccccc1	15	-1%	2%	18%	14%	5
CC1CC2CCC(O2)C(C)C(=O)OC(C)CC2CCC(O2)C(C)C(=O)OC(C)CC2CCC(O2)C(C)C(=O)OC(C)CC2CCC(O2)C(C)C(=O)O1 (stereo unspecified)	11	·	·	·	·	8
SMILES	Shiga inhibitor	SARS PLP yeast	Pf growth 48h	Pf growth 96h	NS1 function inh	CHX counter
COc1ccc(OCCCC(=O)Nc2cc(S(=O)(=O)N3CCCCC3)ccc2C)cc1	·	16%	?	?	·	·
Cc1nc(-c2ccc(S(=O)(=O)NCc3ccccn3)s2)cs1	14	0%	29%	-2%	2%	7
COc1ccccc1NS(=O)(=O)c1ccc(O)c(NC(=S)NCC2CCCO2)c1 (stereo unspecified)	7	-2%	9%	-27%	1%	2
Cc1ccc(CC2SC(=Nc3ccccc3)N(c3ccccc3)C2=O)cc1 (stereo unspecified)	-10	-55%	10µM*	197%	-18%	-5
O=C(c1cnn2c(C(F)(F)F)cc(-c3ccccc3)nc12)N1CCC2(CC1)OCCO2	-13	4%	·	15µM*	-6%	-5
COc1cc(C2NC(=O)NC(C)=C2C(=O)OC2CCCC(C)C2)ccc1O (stereo unspecified)	-9	-2%	10µM*	·	8%	-3
O=C(O)c1ccc(CS(=O)(=O)c2c(Cl)cccc2Cl)o1	1	11%	21%	?	3%	-1
COc1ccc(CCNC(=O)CN(C)S(=O)(=O)c2cccs2)cc1OC	-8	2%	-2%	?	-1%	-1
CS(=O)(=O)Nc1ccc(C2=NN(C(=O)CCCC(=O)O)C(c3cccs3)C2)cc1 (stereo unspecified)	-2	1%	-16%	1.9µM*	3%	3
COC(=O)c1c(-c2ccccc2)nn(-c2ccccc2)c1C(=O)OC	·	3%	40%	-3%	4%	4
COc1ccc(Br)cc1/C=N/NC(=O)c1ccc(COc2ccc3c(c2)CCC3)o1	-5	1%	?	48%	13%	1
COCCN(Cc1ccccc1)C(=O)C1CCN(S(=O)(=O)c2ccc(OC)c(OC)c2)CC1	·	-3%	?	?	·	·
O=C1OC(c2cccs2)=N/C1=C/c1ccc(-c2cccc(C(=O)O)c2)o1	27	5%	99%	30%	3%	26*
Cc1ccc(CN(C)C(=O)c2ccc3c(c2)NC(=O)CS3)o1	-8	-1%	7%	-18%	-41%	-6
Cn1c(C(=O)NCc2ccccc2)cc2oc3ccccc3c21	85*	-2%	72%	·	-36%	46*
CCOc1ccc(S(=O)(=O)NC2CCCCCC2)cc1	-8	-1%	7%	-19%	-33%	0
c1ccc(C2[C@H]3CN(CC4CCCCC4)[C@H](c4ccccc4)C34CC2(c2cccnc2)C4)cc1 (stereo partly specified)	-4	-2%	4.1µM*	?	-2%	-2
COC(=O)C(Cc1ccccc1)NC(=O)COc1ccc(C(C)(C)C)cc1 (stereo unspecified)	-10	-31%	·	25%	-87%	-3
Cc1cc(Br)ccc1OCCCCN1CCC(C)CC1	-12	-23%	15µM*	-21%	-1%	-5
CC1(C)Cc2c(cnn2-c2ccccc2)C(NC(=O)c2ccoc2)C1 (stereo unspecified)	-17	4%	10µM*	?	5%	-1
N#CCSc1nnc(-c2ccc3c(c2)OCO3)o1	24*	0%	10%	39%	-1%	14*
COC(=O)c1ccc(CSc2nc3c(cnn3-c3ccccc3)c(=O)[nH]2)o1	3	7%	-26%	-21%	0%	-1
CCc1ccc(C(=O)NNC(=S)Nc2ccc(S(N)(=O)=O)cc2)s1	-8	4%	20%	17%	·	-3
